According to PubChem BioAssay AID1851 (National Center for Advancing Translational Sciences (NCATS), 2009):
The campaign covered roughly 16,000 compounds. About 2,600 (16%) were called active. Another 20% or so got no clear call; they are omitted. The list is a sample of the results. A number with no mark means an inactive call. The call rests on the fitted dose curve; in most records, active means well fitted curve in the direction sought with a large enough effect; inconclusive means small, poorly fitted or top-dose-only effect, or effect the other way; inactive means no such curve, though single readings can be large or run the other way.

These molecules were tested against Cytochrome P450 2D6 (Homo sapiens) (UniProt P10635) (assay: Cytochrome panel assay with activity outcomes). Details: recombinant CYP, pro-luciferin dealkylation, luminescence, p450-cyp2d6; series mostly up to 57.1 µM.
On the % scale 0 is the no-effect control and ±100 the full control effect.

Sequence of Cytochrome P450 2D6 (Homo sapiens) (P10635 whole entry, looked up): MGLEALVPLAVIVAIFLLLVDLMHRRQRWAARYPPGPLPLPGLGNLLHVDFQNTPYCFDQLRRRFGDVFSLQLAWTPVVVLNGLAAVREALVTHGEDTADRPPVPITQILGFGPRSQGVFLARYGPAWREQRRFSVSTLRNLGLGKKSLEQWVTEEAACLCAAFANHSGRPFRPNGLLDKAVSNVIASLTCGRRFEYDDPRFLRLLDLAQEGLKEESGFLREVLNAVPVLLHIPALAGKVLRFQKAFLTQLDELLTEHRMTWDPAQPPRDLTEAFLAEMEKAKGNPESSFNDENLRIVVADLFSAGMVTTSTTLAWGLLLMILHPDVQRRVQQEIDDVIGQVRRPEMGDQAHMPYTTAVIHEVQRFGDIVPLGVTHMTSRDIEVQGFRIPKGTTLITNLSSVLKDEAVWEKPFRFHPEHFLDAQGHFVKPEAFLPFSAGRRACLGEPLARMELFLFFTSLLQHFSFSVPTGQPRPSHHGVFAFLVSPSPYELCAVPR

SMILES | AC50 | activity, negative = inhibition
Cc1ccc(C(=O)NCc2ccc(N3CCN(C(=O)OC(C)(C)C)CC3)cc2)cc1 | inactive | 
CC1CC(C)CN(C(=O)CNS(=O)(=O)c2ccc(Br)s2)C1 (stereo not drawn) | 3.16 µM (active) | 
C[C@H](NCCC(c1ccccc1)c1ccccc1)c1ccccc1 | 0.158 µM (active) | 
COc1ccc(C(=O)NC2(C(F)(F)F)C(=O)Nc3c2c(=O)[nH]c(=O)n3CCc2ccc(OC)c(OC)c2)cc1 (stereo not drawn) | inactive | 
O=C(c1cc(-c2cccs2)on1)N1CCN(c2ccc(F)cc2)CC1 | inactive | 
O=C(c1cnc(N2CCN(c3ncccn3)CC2)c2ccccc12)N1CCN(c2ccccn2)CC1 | 11.2 µM (active) | 
COc1cccc(-c2cncnc2NCc2cccc(C)c2)c1 | 12.6 µM (active) | 
CCC1CC2CC(NC(C)=O)C1C2 (stereo not drawn) | inactive | 
COc1cc(OC)c(C(=O)CCCCN2CCC3(CC2)NC(=O)NC3=O)cc1NS(=O)(=O)c1ccc(C(F)(F)F)cc1 | inactive | 
COCCn1nc2cc(C(=O)NCc3cc(C(F)(F)F)cc(C(F)(F)F)c3)ccc2c1OC | 2.51 µM (active) | 
C=C(CC1([C@@H](NP(=O)(c2ccccc2)c2ccccc2)[C@H]2C[C@@H]2CCCC)CC1)c1ccccc1 | inactive | 
COC(=O)c1cc(NC(=O)/C=C/c2ccc3c(c2)OCO3)cc(C(=O)OC)c1 | inactive | 
CC(C)=CC(=O)Nc1nnc(C(C)C)s1 | inactive | 
CCn1c(C)nc2cc(S(=O)(=O)C(F)F)ccc21 | inactive | 
Cc1ccc(/C(O)=C2/C(=O)C(=O)N(CCCn3ccnc3)C2c2ccccn2)cc1 (stereo not drawn) | inactive | 
COC(=O)N/N=C\C=C\c1ccc2c(c1)OCO2 | 11.2 µM (active) | 
C#C[C@@]1(OC(C)=O)CC[C@@H]2[C@@H]3CCC4=C[C@@H](OC(C)=O)CC[C@H]4[C@H]3CC[C@]21C | inactive | 
CC(=O)Nc1ccnc(-c2cccnc2)n1 | inactive | 
Cc1ncc([N+](=O)[O-])n1CCO | inactive | 
CCCCn1c(SCC(=O)Nc2nccs2)nc2ccccc2c1=O | inactive | 
CC(C)NC[C@@H](O)COc1ccc(CCOCC2CC2)cc1 | inactive | 
COC(=O)[C@H](CCSC)NC(=O)NCc1ccccc1F | inactive | 
COCCn1c(=O)c(-c2cccs2)nc2cnc(OC)nc21 | inactive | 
Cc1noc(C)c1C(=O)N1CCC2(CCN(Cc3ccccc3)CC2)CC1 | inactive | 
O=C1C=C(Nc2nc(C(=O)O)cc(=O)[nH]2)c2ccccc2C1=O |  | -6.72% [at 11.4 µM]
O=C(O)c1ccccc1/C=N\N=C1c2ccccc2-c2ccccc21 |  | 16.6% [at 11.4 µM]
N[C@@H](Cc1cc(CP(=O)(O)O)cc(-c2ccccc2Cl)c1)C(=O)O | inactive | 
Nc1cc(N)nc(SCC(=O)NNC(=O)c2ccc(Cl)cc2)n1 | inactive | 
